Source: ChEMBL document CHEMBL1157539, “Thousands of chemical starting points for antimalarial lead identification” (Nature, 2010)

What was measured:
Assay type in all cases: functional
Plasmodium falciparum [1] = assay: GSK_TCMDC: Inhibition of Plasmodium falciparum 3D7 in whole red blood cells, using parasite LDH activity as an index of growth. Test compounds present at 2uM
Plasmodium falciparum [2] = assay: GSK_TCMDC: Inhibition of Plasmodium falciparum Dd2 in whole red blood cells, using parasite LDH activity as an index of growth. Test compounds present at 2uM
HepG2 = assay: GSK_TCMDC: Percent inhibition of human HepG2 cell line. Test compounds present at 10uM.

SMILES | Inhibition (Plasmodium falciparum [1]) | Inhibition (Plasmodium falciparum [2]) | Inhibition (HepG2)
N#CC(c1cccc(Cl)c1)c1ccc2c(C(F)(F)F)cc(C(F)(F)F)nc2n1 (configuration not stated) | 96% | 97% | 52%
O=C(O)/C=C\C(=O)O.c1ccc(COc2ccnc(NCCCOc3cccc(CN4CCCCC4)c3)c2)cc1 | 100% | 51% | 22%
COc1ccc(CN(C)CCCc2ccc(NC(=O)Cc3ccc4nc(-c5ccccc5)ccc4c3)cc2)cc1OC | 98% | 0% | 10%
Clc1cccc(Nc2ccc3c(N4CCCCC4)ncnc3n2)c1 | 97% | 93% | 54%
Cn1cncc1C(=O)Nc1cccc(-c2cccc(-c3nc4cc(F)ccc4[nH]3)c2)c1 | 100% | 45% | 16%
CC(C)c1ccc(NC(=O)NCCCC2CCCN(CCCCCNC(=O)/C=C/c3ccc(Cl)c(Cl)c3)C2)cc1 (configuration not stated) | 90% | 42% | 25%
Cc1ccccc1C1CCN(C2CCC(NC(=O)/C=C/c3cc(F)ccc3C(F)(F)F)CC2)CC1 (configuration not stated) | 98% | 25% | 90%
Br.CC1(C)NC(N)=NC(=N)N1OCCCOc1cccc(Cl)c1 | 95% | 95% | 65%
O=C(NCC1CCC(C(=O)O)CC1)c1ccc(/C=C/C(=O)N2CCc3ccccc3C2c2ccc3c(c2)OCO3)cc1 (configuration not stated) | 91% | 17% | 66%
Cc1cccc(-c2cc3cc(Nc4ccnc5cc(-c6nccs6)ccc45)ccc3[nH]2)c1.Cl | 100% | 100% | 0%
Cc1ccc(NC(=O)N2CCC(n3c(-c4ccccc4)nc4cccnc43)CC2)cc1F | 96% | 85% | 23%
N#Cc1cnc2cc(-c3cnc(CNCCN4CCOCC4)s3)ccc2c1Nc1ccc(Oc2ccccc2)cc1 | 97% | 83% | 30%
O=C(Nc1cccc(-c2ccc(-c3nc4cc(C(F)(F)F)ccc4[nH]3)s2)c1)c1ccncc1 | 99% | 46% | 79%
Oc1ccc2nc(NCCCc3ccccc3)nc(NCCc3ccccc3)c2c1 | 99% | 88% | 31%
COc1ccc2[nH]cc(C3CCN(CCC4CCN(C(=O)/C=C/c5ccc(Cl)c(Cl)c5)CC4)CC3)c2c1 | 100% | 56% | 52%
COc1ccc2c(NN=Cc3cccc(F)c3)ccnc2c1 | 100% | 95% | 49%
CCOC(=O)C1=C(C)NC2=C(C(=O)CC(C)(C)C2)C1c1ccc(Br)cc1 (configuration not stated) | 90% | 66% | 0%
O=C(Nc1ccc(CCN2CCC(c3nc(COCC(F)(F)F)c(-c4ccccc4)o3)CC2)cc1)c1ccc(F)cc1 | 86% | 3% | 9%
Cc1ccc(CNC(=O)c2cc3c(=O)n4ccccc4nc3n(CCCN3CCOCC3)c2=N)cc1 | 92% | 5% | 21%
CCCCN(C(=O)c1ccccc1Cl)c1nnc(-c2ccccc2C)s1 | 90% | 86% | 12%
CN1CCc2cc(Br)c(O)cc2C1Cc1ccccc1Cl.Cl (configuration not stated) | 98% | 88% | 2%
COc1cccc(C=Cc2nc(=O)c3ccccc3o2)c1OC | 97% | 97% | 0%
CCOc1cc[nH]c(=O)n1 | 97% | 95% | 0%
CCC(C)CN1CCN(c2cc(NC(=O)c3cccs3)ccn2)C(C)C1.O=C(O)C(F)(F)F (configuration not stated) | 88% | 72% | 5%
O=C(NCCN1CCC(c2ccncc2)CC1)c1cccc(Nc2nccc(Nc3ccc(Oc4ccccc4)cc3)n2)c1 | 100% | 91% | 60%
COc1ccccc1N1CCN(CCCCNC(=O)c2ccc(NC(=O)c3ccc(C(F)(F)F)cc3)cc2)CC1 | 100% | 37% | 25%
O=C(Nc1cccc(CN2CCCN(Cc3ccccc3)CC2)c1)c1ccc(-c2ccccc2)cc1.O=C(O)C(F)(F)F | 85% | 8% | 45%
C=C[C@H]1CN(CCCCCCC)CC[C@H]1CC(O)Cc1ccnc2cc(O)c(OC)cc12.O=C(O)C(=O)O (some centres not stated) | 95% | 59% | 7%
Cc1c(Cc2ccc(F)cc2)c(Cl)nc2nc(N)nc(N)c12 | 92% | 1% | 66%
